Assay results from PubChem BioAssay (NCI).
This is part of a sample that, as a whole, favours compounds with a hit. Of some 83,000 tested, about 20% had one in any assay.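 Plates (96-well) were seeded with cells, treated with compound at one concentration, and incubated for 48 hours before percent growth was determined.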 Active and inactive are the calls of the source. Rule for the calls: active = growth percent below 10; inactive = the rest.

These molecules were tested on RPMI-8226 leukemia (assay: NCI-60 one-dose screen, 48 h (100 = growth as untreated, 0 = no growth, -100 = all killed)). Details: 10 µM unless noted.
`O=C1C=CC(=O)N1CO` was tested, and the growth was 112% (inactive). For `COc1ccc(C2C=C(c3ccc(Cl)cc3)N=C3SC=CN32)cc1` (centres undefined), the growth was 94.6% (inactive). In the case of `CCCCCc1c(C)[nH]c(/C=C2\N=C(c3ccc[nH]3)C=C2CC)c1C`, the growth is reported as -63.7% (active). `COc1ccc(CCN2COc3c([C@@H](C)CCC=C(C)C)ccc(C)c3C2)cc1OC` was tested, and the growth was 28.5% (inactive). `CN(CCO)c1ccc(N2Cc3ccccc3OC3=C2C(=O)c2c(O)ccc(O)c2C3=O)cn1` was tested, and the growth was -16.2% (active). With `Fc1ccc(-c2nnc(N3CCOCC3)c3ccccc23)cc1` the growth was 111% (inactive). With `CCCCCCCCCCCCCCCCCC1=NC(C)(C)CN1C(C)(C)CO` the growth was -35.3% (active). In the case of `SCc1ccc(CS)cc1`, the growth is reported as 103% (inactive). With `F` the growth was 22.4% [6.87 mM] (inactive).

What follows are molecules tested on OVCAR-8 ovarian in the same assay as above. Details: 10 µM unless noted.
`O=C(O)Cn1ccc2ccccc21` was tested, and the growth was 92.6% (inactive). With `Cc1ccc2nc(CN(CCN(Cc3nc4ccc(C)cc4[nH]3)Cc3nc4ccc(C)cc4[nH]3)Cc3nc4ccc(C)cc4[nH]3)[nH]c2c1` the growth was -71.8% (active). In the case of `CO[C@@]12[C@@H]3NC3CN1C1=C(C(=O)C(N)=C(C)C1=O)[C@@H]2COC(N)=O` (some centres undefined), the growth is reported as 15.8% (inactive). With `COCCn1c(Nc2ccc(C(=O)NO)cc2)nc2ccccc21` the growth was 37.3% (inactive). For `N#Cc1c(NN)n(C2OC(CO)C(O)C2O)c2ncnc(N)c12` (centres undefined), the growth was 0.0898% (active). With `CCCCCNCCCCCNc1cc(OC)cc2cccnc12` the growth was 101% (inactive). With `Cc1cc(O)ccc1C1=NN(c2ccc(S(N)(=O)=O)cc2)C(=O)CC1` the growth was 50.1% (inactive). With `CC(=O)OC1Oc2cc(C)c(C)cc2-c2oc(=O)c(-c3ccc(F)cc3)cc21` (centres undefined) the growth was 81.9% (inactive). `CCCCCCCCCCCCCCCC1=NCC[N+]1(CCO)CCO` was tested, and the growth was 37% (inactive). For `Nc1cc2nc3ccccc3oc-2cc1=O`, the growth was 58.4% (inactive). For `CCOC(=O)C(=CNc1ccccc1Cl)C(=O)OCC`, the growth was 91.4% (inactive). `O=[N+]([O-])c1cc(F)c2cccnc2c1O` was tested, and the growth was 88.8% (inactive). `COc1ccc(CCN2COc3c([C@@H](C)CCC=C(C)C)ccc(C)c3C2)cc1OC` was tested, and the growth was 72.1% (inactive). With `Cc1nc([C@H]2CC[C@H]3[C@@H]4CCC5=CC(=O)CC[C@]5(C)[C@H]4CC[C@]23C)cs1` the growth was 47.9% (inactive). `CC(=O)OC1Oc2ccccc2-c2oc3nc(=N)n(C)c-3cc21` (centres undefined) was tested, and the growth was 98.6% (inactive). With `Cn1c(=O)c2c3c(oc2c2ccccc21)C(=O)c1ccccc1C3=O` the growth was 85.3% (inactive). In the case of `CC(=O)[C@@]1(O)[C@H](C)C[C@H]2[C@@H]3C=C(C)C4=Cc5c(cnn5-c5ccccc5)C[C@]4(C)[C@H]3[C@@H](O)C[C@@]21C`, the growth is reported as 37.3% (inactive). In the case of `N#Cc1c(N)n(C2OC(CO)C(O)C2O)c2ncnc(N)c12` (centres undefined), the growth is reported as -13.1% (active). For `CC(=O)OC1Oc2cc(C)c(C)cc2-c2oc(=O)c(-c3cc4ccccc4oc3=O)cc21` (centres undefined), the growth was 101% (inactive). `SCc1ccc(CS)cc1` was tested, and the growth was 98.4% (inactive). For `CC1=C(C(=O)Nc2ccc(F)cc2)C(c2ccccc2)C2=C(CC(C)(C)CC2=O)N1` (centres undefined), the growth was 73.3% (inactive). `Clc1ccc2c(c1)-n1cccc1C(c1ccc3ccccc3c1)=NC2` was tested, and the growth was 102% (inactive). In the case of `F`, the growth is reported as 30% [6.87 mM] (inactive). With `COc1cccc(OCC(O)CN2CCN(c3ccccc3)CC2)c1` (centres undefined) the growth was 103% (inactive). For `CSCCC1NC(=O)C(C(C)=Nc2ccccc2)=C1O` (centres undefined), the growth was 111% (inactive). In the case of `C1=C\CCCCN2CC[C@H]3[C@H](CCCC/C=C\CCCN4C[C@@H](CCCCC/1)C[C@@H]3C4)C2`, the growth is reported as 77.4% (inactive). With `CCOc1c(C#N)c2c(N)ncnc2n1C1OC(CO)C(O)C1O` (centres undefined) the growth was 89.6% (inactive). In the case of `COc1cc(/C=C/c2ccc3c(Br)cc(Br)c(O)c3n2)ccc1O`, the growth is reported as 17.5% (inactive). In the case of `Cc1ccc(O)c(Cc2ccccc2)c1`, the growth is reported as 102% (inactive). With `c1ccc2c(c1)cnc1ccccc12` the growth was 97.5% (inactive). `O=C(Nc1ccc(Oc2ccc(NC(=O)Nc3ccccc3Cl)cc2)cc1)Nc1ccccc1Cl` was tested, and the growth was 56.1% (inactive).

Each molecule was assayed on OVCAR-5 ovarian in the same assay as above. Details: 10 µM unless noted.
For `O=C(O)Cn1ccc2ccccc21`, the growth was 100% (inactive). `Cc1ccc2nc(CN(CCN(Cc3nc4ccc(C)cc4[nH]3)Cc3nc4ccc(C)cc4[nH]3)Cc3nc4ccc(C)cc4[nH]3)[nH]c2c1` was tested, and the growth was -67.8% (active). With `CO[C@@]12[C@@H]3NC3CN1C1=C(C(=O)C(N)=C(C)C1=O)[C@@H]2COC(N)=O` (some centres undefined) the growth was 45.7% (inactive). In the case of `COCCn1c(Nc2ccc(C(=O)NO)cc2)nc2ccccc21`, the growth is reported as 47.4% (inactive). In the case of `N#Cc1c(NN)n(C2OC(CO)C(O)C2O)c2ncnc(N)c12` (centres undefined), the growth is reported as 17% (inactive). `CCCCCNCCCCCNc1cc(OC)cc2cccnc12` was tested, and the growth was 87.2% (inactive). In the case of `Cc1cc(O)ccc1C1=NN(c2ccc(S(N)(=O)=O)cc2)C(=O)CC1`, the growth is reported as 93% (inactive). In the case of `CC(=O)OC1Oc2cc(C)c(C)cc2-c2oc(=O)c(-c3ccc(F)cc3)cc21` (centres undefined), the growth is reported as 86.2% (inactive). In the case of `CCCCCCCCCCCCCCCC1=NCC[N+]1(CCO)CCO`, the growth is reported as 43.1% (inactive). In the case of `Nc1cc2nc3ccccc3oc-2cc1=O`, the growth is reported as 81.6% (inactive). In the case of `CCOC(=O)C(=CNc1ccccc1Cl)C(=O)OCC`, the growth is reported as 100% (inactive). `O=[N+]([O-])c1cc(F)c2cccnc2c1O` was tested, and the growth was 105% (inactive). For `O=C1C=CC(=O)N1CO`, the growth was 101% (inactive). With `COc1ccc(C2C=C(c3ccc(Cl)cc3)N=C3SC=CN32)cc1` (centres undefined) the growth was 121% (inactive). `CCCCCc1c(C)[nH]c(/C=C2\N=C(c3ccc[nH]3)C=C2CC)c1C` was tested, and the growth was -95.5% (active). With `COc1ccc(CCN2COc3c([C@@H](C)CCC=C(C)C)ccc(C)c3C2)cc1OC` the growth was 83% (inactive). For `Cc1nc([C@H]2CC[C@H]3[C@@H]4CCC5=CC(=O)CC[C@]5(C)[C@H]4CC[C@]23C)cs1`, the growth was 91.4% (inactive). In the case of `CC(=O)OC1Oc2ccccc2-c2oc3nc(=N)n(C)c-3cc21` (centres undefined), the growth is reported as 107% (inactive). For `Cn1c(=O)c2c3c(oc2c2ccccc21)C(=O)c1ccccc1C3=O`, the growth was 120% (inactive). For `CN(CCO)c1ccc(N2Cc3ccccc3OC3=C2C(=O)c2c(O)ccc(O)c2C3=O)cn1`, the growth was -59.8% (active). In the case of `Fc1ccc(-c2nnc(N3CCOCC3)c3ccccc23)cc1`, the growth is reported as 108% (inactive). For `CC(=O)[C@@]1(O)[C@H](C)C[C@H]2[C@@H]3C=C(C)C4=Cc5c(cnn5-c5ccccc5)C[C@]4(C)[C@H]3[C@@H](O)C[C@@]21C`, the growth was 40.6% (inactive). In the case of `N#Cc1c(N)n(C2OC(CO)C(O)C2O)c2ncnc(N)c12` (centres undefined), the growth is reported as -11.4% (active). `CCCCCCCCCCCCCCCCCC1=NC(C)(C)CN1C(C)(C)CO` was tested, and the growth was 37.9% (inactive). In the case of `CC(=O)OC1Oc2cc(C)c(C)cc2-c2oc(=O)c(-c3cc4ccccc4oc3=O)cc21` (centres undefined), the growth is reported as 97.6% (inactive). `SCc1ccc(CS)cc1` was tested, and the growth was 95.9% (inactive). In the case of `CC1=C(C(=O)Nc2ccc(F)cc2)C(c2ccccc2)C2=C(CC(C)(C)CC2=O)N1` (centres undefined), the growth is reported as 90.7% (inactive). In the case of `O=C(C(=O)c1cccnc1)c1cccnc1`, the growth is reported as 100% (inactive). For `Clc1ccc2c(c1)-n1cccc1C(c1ccc3ccccc3c1)=NC2`, the growth was 98.4% (inactive). In the case of `F`, the growth is reported as 10.6% [6.87 mM] (inactive). In the case of `COc1cccc(OCC(O)CN2CCN(c3ccccc3)CC2)c1` (centres undefined), the growth is reported as 105% (inactive). For `CSCCC1NC(=O)C(C(C)=Nc2ccccc2)=C1O` (centres undefined), the growth was 120% (inactive). With `CC(OC(=O)Nc1cccc(Cl)c1)C(=O)O` (centres undefined) the growth was 89.1% (inactive). With `C1=C\CCCCN2CC[C@H]3[C@H](CCCC/C=C\CCCN4C[C@@H](CCCCC/1)C[C@@H]3C4)C2` the growth was 87.6% (inactive). For `CCOc1c(C#N)c2c(N)ncnc2n1C1OC(CO)C(O)C1O` (centres undefined), the growth was 83.6% (inactive). With `COc1cc(/C=C/c2ccc3c(Br)cc(Br)c(O)c3n2)ccc1O` the growth was 63.2% (inactive). In the case of `Cc1ccc(O)c(Cc2ccccc2)c1`, the growth is reported as 104% (inactive). `c1ccc2c(c1)cnc1ccccc12` was tested, and the growth was 92.2% (inactive). In the case of `O=C(Nc1ccc(Oc2ccc(NC(=O)Nc3ccccc3Cl)cc2)cc1)Nc1ccccc1Cl`, the growth is reported as 101% (inactive).
